This is an account of results in PubChem BioAssay AID1851 (National Center for Advancing Translational Sciences (NCATS), 2009).

Screen size: about 16,000 compounds; about 4,000 (25%) were called active. About 26% were inconclusive and are not listed. Calls follow the shape of the dose curve; as a rule, active = well fitted curve in the direction sought with a large enough effect; inconclusive = small, poorly fitted or top-dose-only effect, or effect the other way; inactive = no such curve, though single readings can be large or run the other way. A selection follows.

In general, AC50 refers to the midpoint of the concentration-response curve, whichever way the signal moves.
% is scaled to controls: 0 for no effect and ±100 for the full control effect.

For the test, the target named is Cytochrome P450 2C9 (Homo sapiens) (UniProt P11712). Description: Cytochrome panel assay with activity outcomes. As to conditions: recombinant CYP, pro-luciferin dealkylation, luminescence, p450-cyp2c9; series mostly up to 57.1 µM; activity, negative = inhibition: at the top concentration.
Sequence of Cytochrome P450 2C9 (Homo sapiens) (P11712 whole entry, looked up): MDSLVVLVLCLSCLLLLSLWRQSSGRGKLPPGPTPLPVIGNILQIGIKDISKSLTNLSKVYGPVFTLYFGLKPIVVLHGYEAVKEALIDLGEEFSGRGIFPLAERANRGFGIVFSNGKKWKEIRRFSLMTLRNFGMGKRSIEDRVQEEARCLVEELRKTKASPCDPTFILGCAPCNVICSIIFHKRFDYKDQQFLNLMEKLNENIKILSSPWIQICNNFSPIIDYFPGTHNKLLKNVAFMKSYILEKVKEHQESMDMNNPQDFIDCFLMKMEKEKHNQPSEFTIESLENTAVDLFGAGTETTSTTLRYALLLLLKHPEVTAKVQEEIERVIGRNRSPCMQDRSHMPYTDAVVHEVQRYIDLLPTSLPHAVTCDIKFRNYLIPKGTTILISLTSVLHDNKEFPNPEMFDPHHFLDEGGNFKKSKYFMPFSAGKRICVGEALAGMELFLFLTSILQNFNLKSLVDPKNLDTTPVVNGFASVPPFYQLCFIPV
Turning to `NC(=O)C(=O)O`, the “activity, negative = inhibition” value was 8.82% (inactive).

Turning to `O=S(=O)(c1cnccc1N1CCN(CCO)CC1)N1CCCC1`, the activity, negative = inhibition was 8.09% [at 11.4 µM] (inactive).

Consider `O=C(NCCc1ccc(Cl)cc1)C1CCN(S(=O)(=O)N2CCC3(CC2)OCCO3)CC1`, for which the AC50 is 7.08 µM (active).

`COc1cccc(Cn2c(=O)cnc3cnc(OC)nc32)c1`: the “activity, negative = inhibition” value is -12.8% (inactive).

Regarding `CC(C)NC(=O)N1CCCC2(CCN(C(=O)c3cccn3C)CC2)C1`, the “activity, negative = inhibition” value is -10.5% (inactive).

Take `CC(C)CN1CC[C@@]2(CCCN(C(=O)c3csnn3)C2)C1`: the “activity, negative = inhibition” value was 6.25% (inactive).

As to `COc1ccc(C(=O)N2CCC3(CCN(Cc4ccccc4OC)CC3)CC2)cc1`, the “activity, negative = inhibition” value was 11.6% (inactive).

On to `O=c1c(-c2ccccc2)nc2cnc(N3CCNCC3)nc2n1Cc1ccc(F)cc1`, for which the AC50 is 10 µM (active).

With `CCCC/C=C/C(NC(=O)c1ccc(-c2ccccc2)cc1)c1ccccc1` (stereo not drawn), the “activity, negative = inhibition” value is 14.5% (inactive).

On to `CC(C)=NOCc1cccc(-c2cc(-c3ccccc3)no2)c1`, for which the half-maximal activity concentration (AC50) is 3.98 µM (active).

Regarding `CCOc1ccc(NC(=S)N(Cc2ccc(N(C)C)cc2)Cc2ccco2)cc1`, the half-maximal activity concentration (AC50) is 1 µM (active).

In the case of `COc1ccc(CCNC(=O)c2nnn(CC(=O)Nc3ccccc3C)c2N)cc1OC`, the AC50 is 15.8 µM (active).

As for `CN(C)c1ccc(N=Cc2nc(-c3ccccc3)oc2O)cc1`, the AC50 is 7.08 µM (active).

As to `CCOc1ccc(NC(=O)C(=O)NCC2CCCN2CC)cc1` (stereo not drawn), the “activity, negative = inhibition” value was -22.5% (inactive).

`Oc1ccc([C@@H]2CNCc3sccc32)cc1O`: the “activity, negative = inhibition” value is -16.1% (inactive).

For the compound `c1ccc(-c2ccc(N3CC[C@@]4(CCCNC4)C3)cc2)cc1`, the “activity, negative = inhibition” value was -3.55% (inactive).

For the compound `Cc1ccc(NC(=S)NC2CCCC2)cc1`, the “activity, negative = inhibition” value is -11.4% (inactive).

Turning to `CCOC(=O)c1c(-c2cccc(C)c2)csc1NC(=O)c1c(-c2ccccc2)noc1C`, the “activity, negative = inhibition” value was -23% (inactive).

Consider `O=C(Cn1ccc(=O)[nH]c1=O)Nc1ccc(C(=O)O)c(O)c1`, for which the activity, negative = inhibition was -4.1% [at 11.4 µM] (inactive).

Turning to `O=C(COc1cccc(NC(=O)c2cccc([N+](=O)[O-])c2)c1)c1ccc(Br)cc1`, the AC50 is 0.891 µM (active).

As for `CC1=NN(c2ccccc2)C(=O)C1C(=O)c1ccc(Cl)cc1` (stereo not drawn), the AC50 is 0.562 µM (active).

With `COCCN=C1Sc2nc3c(C)cccc3cc2CN1Cc1ccco1`, the AC50 was 4.47 µM (active).

In the case of `O=C(O)CCC(=O)c1ccc(Cl)cc1`, the activity, negative = inhibition was 18.6% [at 11.4 µM] (inactive).

Turning to `COc1cc(C2SCCCCCCCCCCSC(c3ccc(O)c(OC)c3)SCCCCCCCCCCS2)ccc1O` (stereo not drawn), the activity, negative = inhibition is 10.3% [at 11.4 µM] (inactive).

Consider `Cc1ccc(C(CC(N)=O)c2ccco2)cc1` (stereo not drawn), for which the “activity, negative = inhibition” value was -7.64% (inactive).

Regarding `Cc1ccccc1C(=O)Nc1cccc(NC(=S)NC(=O)c2cccs2)c1`, the AC50 was 3.55 µM (active).

In the case of `O=C(O)CCC(=O)CCC(=O)c1ccccc1`, the AC50 entry is “inactive”.

In the case of `O=C(N/N=C/c1ccc(Cl)cc1Cl)c1cccc(F)c1`, the AC50 was 15.8 µM (active).

With `COc1cc(C2C(C(=O)OCCC#N)=C(C)NC3=C2S(=O)(=O)c2ccccc23)cc(OC)c1OC` (stereo not drawn), the AC50 is 7.08 µM (active).

Consider `COc1ccc(-n2c(=O)c(-c3cc(F)cc(F)c3)nc3cnc(N4CCOCC4)nc32)cc1`, for which the “activity, negative = inhibition” value is -5.13% (inactive).

For the compound `CC1=C(CC(=O)O)c2cc(F)ccc2/C1=C\c1ccc(S(C)(=O)=O)cc1`, the “activity, negative = inhibition” value is -6.18% (inactive).

`CC(C)NCCOCCSc1ccc(Cl)cc1`: the AC50 entry was “inactive”.

Consider `CN(C)CCNC(=O)c1cc(Br)ccc1Cl`, for which the “activity, negative = inhibition” value is 21.3% (inactive).

On to `COc1cccc(Cn2c(=O)c(CCc3ccccc3)nc3cnc(N4CCN(C)CC4)nc32)c1`, for which the AC50 is 25.1 µM (active).

`CCCCn1nnnc1SCC(=O)N1CCCC1`: the “activity, negative = inhibition” value is -25.2% (inactive).

Consider `O=C(c1cnc(N2CCN(c3ncccn3)CC2)c2ccccc12)N1CCN(c2ncccn2)CC1`, for which the AC50 is 6.31 µM (active).

Take `COc1ccc(C(=O)Nc2ccc3c(c2)nc(CN2CCN(C(C)=O)CC2)n3C)cc1`: the “activity, negative = inhibition” value was -29% (inactive).

As for `COc1ccc(-c2nc3cnc(N(C)C)nc3n(Cc3cccs3)c2=O)cc1`, the “activity, negative = inhibition” value is 17.4% (inactive).

For the compound `COc1ccc(NC(=O)CCOc2ccccc2)cc1`, the AC50 was 11.2 µM (active).

As for `Cc1ccc(C2C(=O)N(C3CCCC3)CC(=O)N2CC2COc3ccccc3O2)cc1` (stereo not drawn), the AC50 was 11.2 µM (active).

As to `CC(C)[C@@H]1[C@H]2CC[C@H](C2)[C@H]1N`, the “activity, negative = inhibition” value was -9.4% (inactive).

Turning to `O=C(c1cnccn1)N1CCC2(CCCN(C(c3ccccc3)c3ccccc3)C2)CC1`, the AC50 was 12.6 µM (active).

In the case of `Cc1ccc(NC(=O)c2sccc2SCc2cccc(C(F)(F)F)c2)cc1`, the AC50 is 2.51 µM (active).

`COc1ccccc1CN1CC2(CCN(C(=O)c3cnccn3)CC2)C1`: the “activity, negative = inhibition” value is 9.97% (inactive).

In the case of `COc1ccccc1CCn1c(=O)c(-c2cccc(Cl)c2)nc2cncnc21`, the AC50 was 1 µM (active).

Turning to `COC(=O)CNC(=O)CCCCC(=O)NCC(=O)OC`, the “activity, negative = inhibition” value was 5.38% (inactive).

For the compound `CS(=O)(=O)N1CCC2(CCN(C(=O)Nc3cccc(C#N)c3)CC2)CC1`, the “activity, negative = inhibition” value was -1.38% (inactive).

For the compound `N#C[C@H]1CN[C@H](N)N[C@@H]1N`, the activity, negative = inhibition is -4.64% [at 11.4 µM] (inactive).
